Reference: PubChem BioAssay AID1159580 (chemical genetic matrix, 2015)
Values joined by “and” are separate entries in the source; they are usually repeats but may differ in a detail not shown here. Equal entries are not always repeated. In all, about 5,500 compounds went through this assay and about 2,000 (36%) were called active. Roughly 18% stayed inconclusive and do not appear here. Cut-off read from the data, not from the text of the source: active = normalized growth mostly below about 0.91 (no sharp cut-off); inconclusive = no clear call, values can overlap the other calls; inactive = mostly above about 0.92. This is one part of the list.

Assay: chemical genetic growth profiling, strain panel (AID 1159580);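 note: tested at 20 µM; growth read once vehicle control cultures reached saturation at 30 °C; 1 = growth at the plate median or of vehicle wells; lower values mean less growth of the strain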
Details: growth OD

Measured: normalized growth

O=C(O)c1cc2cc(Cc3cccnc3)ccc2o1
inactive: S. cerevisiae deletion strains, locus YAL013W, strain DEP1, active compounds read low 1.02 | S. cerevisiae deletion strains, locus YAL040C, strain CLN3, active compounds read low 0.986 | S. cerevisiae deletion strains, locus YBR021W, strain FUR4, active compounds read low 1 | S. cerevisiae deletion strains, locus YBR229C, strain ROT2, active compounds read low 1.01 | S. cerevisiae deletion strains, locus YCL029C, strain bik1, active compounds read low 0.995 | S. cerevisiae deletion strains, locus YCL061C, strain MRC1 (second series), active compounds read low 1.01 | S. cerevisiae deletion strains, locus YDL035C, strain GPR1, active compounds read low 0.994 | S. cerevisiae deletion strains, locus YDL074C, strain BRE1, active compounds read low 0.995 | S. cerevisiae deletion strains, locus YDL101C, strain DUN1, active compounds read low 1.01 | S. cerevisiae deletion strains, locus YDL134C, strain PPH21, active compounds read low 0.993 | S. cerevisiae deletion strains, locus YDL185W, strain tfp1, active compounds read low 0.994 | S. cerevisiae deletion strains, locus YDL192W, strain arf1, active compounds read low 1 | S. cerevisiae deletion strains, locus YDR101C, strain arx1, active compounds read low 1.02 | S. cerevisiae deletion strains, locus YDR162C, strain NBP2, active compounds read low 1 | S. cerevisiae deletion strains, locus YDR318W, strain mcm21, active compounds read low 0.986 | S. cerevisiae deletion strains, locus YDR363W, strain ESC2, active compounds read low 1.01 | S. cerevisiae deletion strains, locus YDR388W, active compounds read low 0.989 | S. cerevisiae deletion strains, locus YDR502C, strain sam2, active compounds read low 0.996 | S. cerevisiae deletion strains, locus YEL061C, strain CIN8, active compounds read low 1 | S. cerevisiae deletion strains, locus YER002W, strain NOP16, active compounds read low 0.99 | S. cerevisiae deletion strains, locus YER110C, active compounds read low 0.995 | S. cerevisiae deletion strains, locus YER155C, strain BEM2, active compounds read low 1.01 | S. cerevisiae deletion strains, locus YER167W, strain BCK2, active compounds read low 1 | S. cerevisiae deletion strains, locus YGL078C, strain dbp3, active compounds read low 0.991 | S. cerevisiae deletion strains, locus YGL086W, strain mad1, active compounds read low 0.998 | S. cerevisiae deletion strains, locus YGL248W, strain PDE1, active compounds read low 1 | S. cerevisiae deletion strains, locus YGR135W, strain pre9, active compounds read low 1.01 | S. cerevisiae deletion strains, locus YGR229C, strain SMI1, active compounds read low 1.05 | S. cerevisiae deletion strains, locus YGR252W, strain gcn5, active compounds read low 0.92 | S. cerevisiae deletion strains, locus YHR030C, strain SLT2, active compounds read low 0.997 | S. cerevisiae deletion strains, locus YHR079C, strain IRE1 (second series), active compounds read low 0.985 | S. cerevisiae deletion strains, locus YHR094C, strain hxt1, active compounds read low 0.995 | S. cerevisiae deletion strains, locus YHR129C, strain ARP1, active compounds read low 0.997 | S. cerevisiae deletion strains, locus YHR200W, strain rpn10, active compounds read low 0.994 | S. cerevisiae deletion strains, locus YIL066C, strain RNR3, active compounds read low 1.01 | S. cerevisiae deletion strains, locus YIL073C, strain SPO22, active compounds read low 1.01 | S. cerevisiae deletion strains, locus YIL125W, strain kgd1, active compounds read low 0.999 | S. cerevisiae deletion strains, locus YIR030C, strain dcg1, active compounds read low 0.995 | S. cerevisiae deletion strains, locus YJL095W, strain BCK1, active compounds read low 1.01 | S. cerevisiae deletion strains, locus YJL134W, strain LCB3, active compounds read low 1 | S. cerevisiae deletion strains, locus YJL168C, strain set2, active compounds read low 0.991 | S. cerevisiae deletion strains, locus YJL187C, strain SWE1 (second series), active compounds read low 1.01 | S. cerevisiae deletion strains, locus YJR043C, strain POL32, active compounds read low 1.02 | S. cerevisiae deletion strains, locus YJR075W, strain HOC1, active compounds read low 1.01 | S. cerevisiae deletion strains, locus YKL009W, strain mrt4, active compounds read low 0.983 | S. cerevisiae deletion strains, locus YKL068W, active compounds read low 0.992 | S. cerevisiae deletion strains, locus YKL085W, strain MDH1 (second series), active compounds read low 0.999 | S. cerevisiae deletion strains, locus YKL085W, strain MDH1, active compounds read low 0.999 | S. cerevisiae deletion strains, locus YKL190W, strain CNB1, active compounds read low 1.01 | S. cerevisiae deletion strains, locus YKR001C, strain vps1, active compounds read low 0.997 | S. cerevisiae deletion strains, locus YLR039C, strain RIC1, active compounds read low 1.01 | S. cerevisiae deletion strains, locus YLR058C, strain SHM2, active compounds read low 1.01 | S. cerevisiae deletion strains, locus YLR102C, strain apc9, active compounds read low 0.991 | S. cerevisiae deletion strains, locus YLR262C, strain YPT6, active compounds read low 1.03 | S. cerevisiae deletion strains, locus YLR268W, strain sec22, active compounds read low 0.986 | S. cerevisiae deletion strains, locus YLR330W, strain CHS5, active compounds read low 1.01 | S. cerevisiae deletion strains, locus YLR342W, strain FKS1 (second series), active compounds read low 0.988 | S. cerevisiae deletion strains, locus YLR371W, strain rom2, active compounds read low 0.988 | S. cerevisiae deletion strains, locus YLR418C, strain cdc73, active compounds read low 0.975 | S. cerevisiae deletion strains, locus YML016C, strain PPZ1, active compounds read low 1 | S. cerevisiae deletion strains, locus YML032C, strain rad52, active compounds read low 0.995 | S. cerevisiae deletion strains, locus YML124C, strain tub3, active compounds read low 0.994 | S. cerevisiae deletion strains, locus YMR078C, strain ctf18, active compounds read low 0.995 | S. cerevisiae deletion strains, locus YMR223W, strain ubp8, active compounds read low 0.995 | S. cerevisiae deletion strains, locus YMR263W, strain SAP30, active compounds read low 1 | S. cerevisiae deletion strains, locus YMR307W, strain GAS1, active compounds read low 0.967 and 0.989 | S. cerevisiae deletion strains, locus YNL067W, strain RPL9B, active compounds read low 1 | S. cerevisiae deletion strains, locus YNL153C, strain GIM3, active compounds read low 1.02 | S. cerevisiae deletion strains, locus YNL175C, strain NOP13, active compounds read low 1 | S. cerevisiae deletion strains, locus YNL197C, strain WHI3, active compounds read low 1.02 | S. cerevisiae deletion strains, locus YNL224C, strain SQS1, active compounds read low 1.02 | S. cerevisiae deletion strains, locus YNL233W, strain BNI4, active compounds read low 1 | S. cerevisiae deletion strains, locus YNL250W, strain rad50, active compounds read low 0.989 | S. cerevisiae deletion strains, locus YNL271C, strain bni1, active compounds read low 0.999 | S. cerevisiae deletion strains, locus YNL298W, strain CLA4, active compounds read low 0.981 | S. cerevisiae deletion strains, locus YNL307C, strain MCK1, active compounds read low 0.995 | S. cerevisiae deletion strains, locus YNR052C, strain pop2, active compounds read low 0.99 | S. cerevisiae deletion strains, locus YOL006C, strain TOP1, active compounds read low 1.04 | S. cerevisiae deletion strains, locus YOL012C, strain htz1 1.18 | S. cerevisiae deletion strains, locus YOL147C, strain pex11, active compounds read low 0.995 | S. cerevisiae deletion strains, locus YOR061W, strain CKA2, active compounds read low 1.01 | S. cerevisiae deletion strains, locus YOR069W, strain VPS5, active compounds read low 1 | S. cerevisiae deletion strains, locus YOR083W, strain WHI5 (second series), active compounds read low 1.03 | S. cerevisiae deletion strains, locus YOR136W, strain idh2, active compounds read low 0.997 | S. cerevisiae deletion strains, locus YOR144C, strain elg1, active compounds read low 0.995 | S. cerevisiae deletion strains, locus YOR184W, strain ser1, active compounds read low 0.988 | S. cerevisiae deletion strains, locus YOR316C, strain cot1, active compounds read low 0.992 | S. cerevisiae deletion strains, locus YPL055C, strain LGE1, active compounds read low 1.03 and 1.01 | S. cerevisiae deletion strains, locus YPL241C, strain CIN2, active compounds read low 1.01 | S. cerevisiae deletion strains, locus YPR119W, strain clb2, active compounds read low 0.992 | S. cerevisiae deletion strains, locus YPR141C, strain kar3, active compounds read low 0.996 | S. cerevisiae deletion strains, locus YPR163C, strain tif3, active compounds read low 0.993 | S. cerevisiae deletion strains, locus YPR167C, strain met16, active compounds read low 0.991 | S. cerevisiae deletion strains, strain wtn01, active compounds read low 0.986 | S. cerevisiae strains, strain wild type, active compounds read low 1
